TSHR agonist: TSH receptor (human) agonism. P16473. HEK293-CNG-TSHR cells (CNG channel as cAMP sensor), membrane potential dye, cAMP. Potency, µM (highest dose often 57.1 µM), hits mostly activators. 73,000 compounds, 0.48% hits. AID 926; active = well fitted activation curve with a large enough effect in the main read-out, with a control signal flat, not every such curve was filed as active; inconclusive = small, poorly fitted or top-dose-only effect, or a change in a side signal; inactive = no such curve, though single readings can be large or run the other way; reference of the percent scale not stated here;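 also: the control signal comes from parental cells without the receptor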
Target sequence (P16473 whole entry, looked up): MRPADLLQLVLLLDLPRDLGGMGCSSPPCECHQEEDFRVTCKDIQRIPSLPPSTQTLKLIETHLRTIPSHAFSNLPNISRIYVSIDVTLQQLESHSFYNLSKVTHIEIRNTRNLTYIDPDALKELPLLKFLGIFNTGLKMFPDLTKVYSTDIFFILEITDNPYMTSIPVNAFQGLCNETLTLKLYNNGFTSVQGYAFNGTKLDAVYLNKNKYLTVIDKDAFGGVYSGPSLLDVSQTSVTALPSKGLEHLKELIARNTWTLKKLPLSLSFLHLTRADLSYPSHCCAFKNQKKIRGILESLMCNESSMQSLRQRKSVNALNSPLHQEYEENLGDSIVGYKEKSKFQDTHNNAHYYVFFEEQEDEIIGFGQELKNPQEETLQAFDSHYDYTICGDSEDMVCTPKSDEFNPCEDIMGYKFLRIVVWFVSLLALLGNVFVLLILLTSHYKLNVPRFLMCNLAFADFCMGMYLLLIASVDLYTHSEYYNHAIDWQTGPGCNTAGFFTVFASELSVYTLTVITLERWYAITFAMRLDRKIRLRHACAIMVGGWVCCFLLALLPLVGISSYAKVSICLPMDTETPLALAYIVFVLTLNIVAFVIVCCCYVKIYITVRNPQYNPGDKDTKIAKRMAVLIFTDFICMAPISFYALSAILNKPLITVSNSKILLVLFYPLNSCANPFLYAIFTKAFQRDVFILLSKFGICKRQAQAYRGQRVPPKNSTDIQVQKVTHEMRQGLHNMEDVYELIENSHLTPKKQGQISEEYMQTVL
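HEK 293 cells stably expressing TSHR and a modified CNG channel, with CNG-only parental cells as counterscreen, were preloaded 60 min at room temperature with membrane potential dye containing 100 uM RO 20-1724. Compound exposure was 30 min, and depolarization was read as fluorescence at 590 nm.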
HEK293 cAMP cs: parental HEK293 cAMP activation (counter-screen); Potency, µM (top dose mostly 57.1 µM), usual class: activators; 73,000 compounds, 2.5% hits; parental HEK293 CNG cAMP sensor, membrane potential fluorescence; also: nearly all actives have a fitted effect of over 55% in size
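Parental HEK 293 cells stably expressing a modified CNG channel (no TSHR) report cAMP rise as membrane depolarization. Membrane potential dye with 100 uM RO 20-1724 was loaded for 60 min at room temperature, then compound added for 30 min; fluorescence read at 590 nm.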
CRE-bla Fsk: CRE-bla signaling modulation under forskolin stimulation | CHO CRE-bla reporter (cAMP response element driving beta-lactamase), forskolin EC10, beta-lactamase ratio | Potency, µM (titrated, usually from 38.2 µM), usual class: activators | 71,000 compounds, 2.5% hits | AID 662; active = well fitted activation curve with a large enough effect in the signal ratio, with a control signal flat, not every such curve was filed as active; inconclusive = small, poorly fitted or top-dose-only effect, or effect the other way, or a change in a side signal; the % refers to the signal ratio
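Cells were plated overnight at 37 °C, exposed to compound titrations plus EC10 NKH 477 for 3 h, then given CCF4 dye for 2 h at room temperature. Blue/green (460/530 nm) ratio was converted to %Activity and AC50 values calculated.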
Tau fil binding: tau filament binding; P10636; recombinant tau filaments, thioflavin S fluorescence, 15 h; filaments grown with octadecylsulfate alongside compound; Potency, µM (titrated, usually from 57.1 µM); 71,000 compounds, 2% hits;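 also: actives lower thioflavin S fluorescence by blocking filaments or displacing dye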
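His-tagged recombinant human tau (exons 2, 3, 10; 1 uM final) fibrillized with 30 uM sodium octadecylsulfate, 15 h at 37 C, in pH 7.4 HEPES buffer with 10 uM thioflavine S and 5 mM DTT. Reduced ThS fluorescence (450/510 nm) marks activity.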
ERK AVP inh: blocks ERK signaling stimulated by vasopressin | HEK293-V1b, vasopressin-stimulated pERK AlphaScreen | Potency, µM (highest dose often 57.5 µM), most hits filed as inhibitors | 72,000 compounds, 0.99% hits; also: nearly all actives have a fitted effect of over 55% in size
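qHTS, compounds titrated on V1b-expressing HEK293 cells. Preincubation 30 min at 37C, vasopressin 25 nM for 5 min, lysis 10 min, bead incubation 5 hr at room temperature.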
Of the large screens only hits and unclear results are named; the others gave an inactive call. Hits are enriched below; roughly 7.6% of the tested compounds scored in any of these assays. Unless noted, calls follow the shape of the dose curve; as a rule, active = well fitted curve in the direction sought with a large enough effect; inconclusive = small, poorly fitted or top-dose-only effect, or another doubt; inactive = no such curve, though single readings can be large; an effect the other way counts as inactive or inconclusive.

CC1=CC(C#N)(C#N)C(C#N)(C#N)C(c2ccccc2)N1 (stereo not given)	none
O=C(Nc1ccc2c(c1)nc1n2CCN(C2CCCCC2)C1)c1ccco1	Tau fil binding 25.1µM
COc1ccccc1N=c1oc2c(OC)cccc2cc1C(=O)NCc1ccco1	TSHR agonist inconclusive, HEK293 cAMP cs inconclusive, Tau fil binding 2.51µM
CC1CCCC(C)N1C(=O)c1cc(-c2cccs2)on1 (stereo not given)	TSHR agonist 20µM, CRE-bla Fsk inconclusive
COC(=O)[C@@]1(Cc2ccccc2)[C@H]2c3cc(C(=O)N(C)C)n(Cc4ccc(O)c(OC)c4)c3C[C@H]2CN1C(=O)c1ccccc1	TSHR agonist inconclusive, HEK293 cAMP cs 25.1µM, CRE-bla Fsk inconclusive
O=S(=O)(c1ccccc1)N1CCC2(CCCN(Cc3ccccc3)C2)CC1	TSHR agonist inconclusive, HEK293 cAMP cs 16µM
COCCNC(=O)C(C#N)c1nc2ccccc2nc1N1CCCCCC1 (stereo not given)	CRE-bla Fsk 10µM (no result: TSHR agonist)
COc1cc(NC(=O)c2ccc(Cl)cc2)c(OC)cc1NC(=O)CN1CCOCC1	CRE-bla Fsk inconclusive, Tau fil binding 20µM, ERK AVP inh inconclusive
NC(=O)N[C@H](CC(=O)O)C(=O)O	none
CCC(C)(C(=O)NC1CCCC1)N(Cc1ccco1)C(=O)c1ccc2c(c1)OCO2 (stereo not given)	TSHR agonist inconclusive, HEK293 cAMP cs 2.5µM, CRE-bla Fsk inconclusive
C[C@@]12CCC(OC(=O)c3ccccc3)CC1CCc1ccccc12 (stereo not given in full)	none (no result: TSHR agonist, HEK293 cAMP cs, CRE-bla Fsk, Tau fil binding)
Cc1cc(=O)oc2cc(OC3C=CC(C#CC(C)(C)C)OC3CO)ccc12 (stereo not given)	none (no result: CRE-bla Fsk, Tau fil binding)
Clc1cccc(-c2nnc(SCc3nc4ccccc4[nH]3)n2Cc2ccco2)c1	TSHR agonist inconclusive, HEK293 cAMP cs inconclusive, CRE-bla Fsk inconclusive, ERK AVP inh inconclusive
O=C(Nc1ccc2oc(-c3ccccc3F)nc2c1)c1cncc(Br)c1	CRE-bla Fsk 0.501µM
N#Cc1nc(-c2ccco2)oc1N1CCN(c2cccc(Cl)c2)CC1	TSHR agonist inconclusive, HEK293 cAMP cs 20µM, CRE-bla Fsk inconclusive, ERK AVP inh inconclusive
CN1CCN(c2ncc3nc(-c4cc(F)cc(F)c4)c(=O)n(C4CC4)c3n2)CC1	CRE-bla Fsk inconclusive, Tau fil binding 16µM, ERK AVP inh inconclusive
Cc1c(Cl)ccc2c1NC(=O)[C@]21[C@@H]2C(=O)N(Cc3ccccc3)C(=O)[C@@H]2[C@@H]2CCCN21	Tau fil binding 25µM
Cn1c(=O)oc2cc(S(=O)(=O)Nc3ccc4c(c3)OCO4)ccc21	Tau fil binding 20µM
Cc1c(N=c2c(=O)c3ccccc3c2=O)c(=O)n(-c2ccccc2)n1C	CRE-bla Fsk inconclusive, Tau fil binding 15.8µM, ERK AVP inh 20µM
Cc1ccccc1OC1C=CC(c2ccccc2)OC1CO (stereo not given)	none (no result: CRE-bla Fsk, Tau fil binding)
Cc1ccccc1-c1cncnc1NCc1cccs1	TSHR agonist inconclusive, HEK293 cAMP cs 16µM, ERK AVP inh 25µM
COc1cccc(Nc2ncc3nc(C)c(=O)n(C)c3n2)c1	CRE-bla Fsk inconclusive, Tau fil binding 13µM
COC(=O)C1=C(C)Nc2nc(-c3ccccc3)nn2C1c1ccc(C)o1 (stereo not given)	TSHR agonist inconclusive, HEK293 cAMP cs inconclusive, CRE-bla Fsk 13µM
CCC(C)(C(=O)NC1CCCC1)N(Cc1ccco1)C(=O)c1ccccn1 (stereo not given)	TSHR agonist inconclusive, HEK293 cAMP cs inconclusive, CRE-bla Fsk inconclusive
Nc1c2ccccc2nc2ccccc12	TSHR agonist inconclusive, CRE-bla Fsk 12.6µM
COc1ncc2nc(-c3cc(F)cc(F)c3)c(=O)n(CCC#N)c2n1	Tau fil binding inconclusive
COC(=O)c1ccc(C(NC(=O)OCc2ccccc2)/C(=C/[C@@H](C)C(=O)Nc2ccc(OC)cc2)c2cccnc2)cc1 (stereo not given in full)	none
Cn1cccc1C(=O)N1CCC2(CC1)CCN(c1ccncc1)CC2	none
N#CCCn1c(=O)c(-c2ccc(Cl)cc2)nc2cnc(Nc3ccccc3)nc21	CRE-bla Fsk inconclusive
O=c1oc2c3c4c(cc2c2c1CCC2)OCCN4CCC3	CRE-bla Fsk 13µM

Compound activity (PubChem BioAssay)
